# The full list was thinned out, with hits kept by preference.
# LmPK inhibitor: inhibitors of Leishmania mexicana pyruvate kinase | Potency, µM (titrated, usually from 57.5 µM), inactives show top-dose activity change, negative = inhibition, most hits filed as inhibitors | Q27686 | 290,000 tested, 0.37% active | AID 1721 | purified LmPK, Kinase-Glo ATP luminescence, 1 h; further: potency means the concentration at half of the fitted maximal effect; on the % scale 0 is the no-effect control and ±100 the full control effect
#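 Kinase-Glo luminescence read after 1 h RT reaction of 0.1 nM LmPK with 0.5 mM PEP and 0.1 mM ADP. Activity scaled between uninhibited and enzyme-free controls.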
# TbPYK inhibitor: inhibitors of Trypanosoma brucei pyruvate kinase | TbPYK enzyme, Kinase-Glo Plus ATP luminescence, 45 min | Potency, µM (highest dose often 76.8 µM), for the others: at the highest dose activity, negative = inhibition, actives largely listed as inhibitors | 410,000 tested, 0.12% active | AID 624173; further: potency means the concentration at half of the fitted maximal effect; on the % scale 0 is the no-effect control and ±100 the full control effect; nearly all actives have a fitted effect of over 50% in size
#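 Quantitative HTS: titrated library compounds versus trypanosomal pyruvate kinase in TEA buffer (pH 7.2) containing KCl, MgCl2, BSA and Tween-20. Reactions were initiated with ADP, 130 uM final. Kinase-Glo Plus luminescence was read after 45 min at RT.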
# RE007 growth inh: less growth of the S. pombe RE007 Vpr strain; S. pombe RE007 Vpr strain, BacTiter-Glo ATP luminescence, 24 h; Potency, µM (highest dose often 92.2 µM), for inactives: top-dose activity change, negative = less growth, usual class: inhibitors; 360,000 tested, 0.21% active; active means well fitted falling curve with a large enough effect; inconclusive means small, poorly fitted or top-dose-only effect; inactive means no such curve, though single readings can be large or run the other way; further: potency means the concentration at half of the fitted maximal effect; on the % scale 0 is the no-effect control and ±100 the full control effect; nearly all actives have a fitted effect of over 50% in size
#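 Fission yeast RE007 carrying one integrated HIV-1 vpr copy, seeded at OD 0.01 in PMG+AL medium with 23 nL pinned compound. Grown 24 h at 30 degrees; viability read by BacTiter-Glo luminescence after 5 min.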
# FBPA Giardia inh: inhibitors of Giardia lamblia fructose-1,6-bisphosphate aldolase. A8B2U2. purified Giardia FBPA. Potency, µM (highest dose often 59.6 µM), inactives show at the highest dose activity, negative = inhibition, usual class: inhibitors. 290,000 tested, 0.71% active; further: potency means the concentration at half of the fitted maximal effect; on the % scale 0 is the no-effect control and ±100 the full control effect; nearly all actives have a fitted effect of over 55% in size
# Target sequence (A8B2U2 whole entry, looked up): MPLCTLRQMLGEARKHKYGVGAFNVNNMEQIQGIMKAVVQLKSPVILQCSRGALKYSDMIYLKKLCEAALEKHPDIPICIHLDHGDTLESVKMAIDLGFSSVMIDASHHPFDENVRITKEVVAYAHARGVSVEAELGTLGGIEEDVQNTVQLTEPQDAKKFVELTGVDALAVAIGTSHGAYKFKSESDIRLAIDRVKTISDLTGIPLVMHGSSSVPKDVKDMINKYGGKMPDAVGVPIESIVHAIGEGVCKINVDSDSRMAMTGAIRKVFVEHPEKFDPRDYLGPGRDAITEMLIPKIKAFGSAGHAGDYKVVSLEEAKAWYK
#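 40 nM FBPA preincubated 10 min at RT with compound (up to 57.5 uM final), then substrate plus GAPDH/TPI/NAD/arsenate coupling and diaphorase/resazurin added. Fluorescence read after 20 min at RT, 525/598 nm.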
# Shiga toxin inh: Shiga toxin inhibition; inhibition, % at 38.7 µM; AID 2315; 290,000 tested, 9.2% active; Vero cells, Shiga toxin protein synthesis inhibition reporter; in the data active means inhibition mostly above about 28%, no sharp cut-off; inactive means mostly below about 43%; further: 0% is about no effect
# CHX counter: affects cycloheximide protein synthesis inhibition readout, counter-screen; 300,000 tested, 12% active; cell reporter, cycloheximide protein synthesis inhibition counterscreen; AID 2314; max response, %; in the data active means max response mostly above about 13%, no sharp cut-off; inactive means mostly below about 14%; further: read at 38.3 µM for the half of the compounds with a filed dose; 0% is about no effect
# The depositor's hits bear a star; i = inactive; ? = inconclusive; · = not tested or not shown; [ ] = another dose, or the depositor's remark. Unless noted, the call rests on the fitted dose curve; in most records, active means well fitted curve in the direction sought with a large enough effect; inconclusive means small, poorly fitted or top-dose-only effect, or another doubt; inactive means no such curve, though single readings can be large; an effect the other way counts as inactive or inconclusive.
SMILES,LmPK inhibitor,TbPYK inhibitor,RE007 growth inh,FBPA Giardia inh,Shiga toxin inh,CHX counter
Cc1ccc(CNC(=O)CN2C(=O)CSc3ccc(S(=O)(=O)N(C)C)cc32)cc1,·,3%,·,·,·,·
COCC(=O)n1nc(-c2ccccc2)nc1NCc1ccc(F)cc1,3%,3%,15%,6%,47*,15
Cc1ccc(C)c(-c2nnc(NC(=O)c3ccc4c(c3)OCCO4)o2)c1,·,3%,·,·,·,·
COc1ccc(C(=O)N2CCN(Cc3ccccc3C(F)(F)F)CC2)cc1,0%,-1%,6%,?,-11,-6
Cn1c(CSc2ncn[nH]2)nc2ccccc21,-4%,-1%,5%,-16%,14,9
CC(C)c1cc(C(=O)N/N=C/c2c[nH]c3ccccc23)n[nH]1,-2%,0%,2%,4%,53*,17*
CC(=O)c1ccc(NC(=O)CSc2nnc(-c3ccoc3C)n2Cc2ccccc2)cc1,2%,5%,-7%,8%,31*,24*
Oc1ccc(Br)cc1/C=N/n1cnc2ccccc21,2%,-3%,-22%,1%,60*,41*
CCCNC(=O)C1(C)CCN(C(=O)c2c(Cl)cccc2Cl)C1 (configuration not stated),·,5%,9%[18.4 µM],·,·,·
CC(C)(C)c1ccc(C(=O)N2CC(=O)Nc3ccc(F)cc3C2c2ccc(F)cc2)cc1 (configuration not stated),·,-10%,·,·,·,·
CCc1ccc(N2CC(C(=O)Nc3ccc4c(c3)OCCO4)CC2=O)cc1 (configuration not stated),7%,2%,-5%,6%,82*,31*
COc1ccc(Cc2nc(-c3ccc(Cl)cc3)no2)cc1,-9%,3%,?,-1%,49*,21*
Cn1sc(NC(=O)c2ccc(Cl)cc2)nc1=O,-6%,2%,0%,-24%,33,14*
O=C(/C=C/c1c[nH]c2ccccc12)c1c(O)n(CCc2ccccc2)c(=O)[nH]c1=O,5%,-4%,1%,-12%,29,21*
Cc1ccc(C2=NN(C(=O)CNCCO)C(c3cccs3)C2)cc1 (configuration not stated),9%,-4%,-10%,·,47,42*
CCOC(=O)C1CCN(Cc2ccc3ccccc3c2)CC1,-1%,12%,2%,-27%,-10,1
COc1ccc(NC(=O)C2CCN(C(=O)c3cccs3)CC2)cc1,-1%,1%,18%,3%,-12,1
COc1ccc(OC)c(NC(=O)C(C)n2c(=O)c(-c3ccccc3NC(C)=O)nc3ccccc32)c1 (configuration not stated),·,2%,·,·,·,·
COc1ccc(/C=C/c2nc3ccccc3n2C)cc1,18µM*,?,32µM*,?,-37,-22
O=S(=O)(c1ccc(F)cc1)N1CCC(n2c(C(F)(F)F)nc3cccnc32)CC1,·,14%,·,·,·,·
COc1cc(-c2nnn(Cc3ccccc3C)n2)cc(OC)c1OC,-3%,-11%,-2%,4%,-2,-1
COc1cccc(/C=C2\NC(=O)NC2=O)c1O,1%,2%,-1%,-1%,41*,24
CCC1CCc2c(sc(NC(=O)C3c4ccccc4Oc4ccccc43)c2C(=O)OC)C1 (configuration not stated),·,-5%,·,·,·,·
O=C(CCc1ccccc1)c1nnc(-c2ccccc2)o1,14%,2%,1%,-4%,42,30*
CCOC(=O)c1ccc(NC(=O)NCc2ccc(OC)cc2)cc1,-4%,-4%,7%,2%,31,13
SMILES,LmPK inhibitor,TbPYK inhibitor,RE007 growth inh,FBPA Giardia inh,Shiga toxin inh,CHX counter
COc1ccc(C(=O)NC(=O)COC(=O)c2ccc3ncsc3c2)cc1,1%,·,·,?,35*,32*
CC(=O)Nc1cccc(-c2ccnc3c2CC(C)(C(=O)NCC2CC2)O3)c1 (configuration not stated),·,-1%,-6%,·,·,·
Cn1ccc(-c2cc(C(=O)O)c3ccccc3n2)n1,3%,-6%,-2%,?,-7,-3
COc1ccc2nc(NC(=O)c3cc(=O)c4ccccc4o3)sc2c1,·,2%,·,·,·,·
COCC1CCCCN1C(=O)c1ccc(OC)c(OC2CCN(C(C)C)CC2)c1 (configuration not stated),-1%,8%,2%,·,93*,57*
CCn1ncc(C2=NOC(C(=O)Nc3ccc(C)cc3)C2)c1C (configuration not stated),11%,4%,-14%,1%,-15,1
Cc1ccc(NC(=O)Nc2ccc3c(c2)OCO3)nc1,3%,-4%,49%,1%,80*,21*
Cc1cc(/C=N/NC(=O)c2ccncc2)c(C)n1-c1ccccc1,-3%,2%,26%,-17%,23*,26*
O=C(CN1C(=O)CSc2ccccc21)Nc1ccc2c(c1)OCCO2,0%,0%,-3%,-2%,54,29*
CN(C)S(=O)(=O)c1cccc(COc2cccnc2[N+](=O)[O-])c1,5%,-9%,2%,-6%,2,-3
Cc1nc(-c2coc3c(O)c(O)ccc3c2=O)cs1,·,·,·,14µM*,·,·
CCc1ccc(NC(=O)CNC(=O)[C@@H]2Cc3ccccc3CN2)cc1,8%,1%,-1%,·,3,5
C/C(N[C@@H]1CSCC1O)=C1/C(=O)CC2[C@@H]1C2(C)C (some centres not stated),·,·,·,-10%,·,·
CCc1ccc(Nc2ncc3c(n2)CC(C)CC3=O)cc1 (configuration not stated),3%,4%,-11%,2%,96*,47*
O=c1cc(CSc2ncn[nH]2)[nH]c2c(Cl)cccc12,·,-1%,·,·,·,·
CCn1cnc2cc(NC(=O)c3ccco3)ccc21,-17%,-1%,-17%,0%,20,30*
CN(C)c1ccc2c(c1)C(=NO)c1ccccc1-2,·,-8%,-26%,·,·,·
CCOc1ccc(CCNC(=O)c2c(C)oc3ncnc(N4CCOCC4)c23)cc1,·,0%,·,·,·,·
COC(=O)c1ccc(OCCOc2ccccc2C)cc1,-5%,4%,11%,5%,105,12*
